# Data: PubChem BioAssay AID651871 (Sanford-Burnham Center for Chemical Genomics, 2012)
# Values joined by “and” are separate entries in the source; they are usually repeats but may differ in a detail not shown here. Identical values can stand only once.
# System: H9c2
# Experiment: cardiomyocyte survival under oxidative or metabolic stress – cell-based, panel, H9c2 and HL-1, ATP luminescence, set 2, SAR follow-up (AID 651871);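 note: cells exposed to stressor for 2 h before ATP readout; reference of the scale not given here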
# Conditions: H9c2/HL-1 cardiomyocytes, 2-deoxyglucose stress, with 2-deoxyglucose; run 5, at 79 µM (top of the series)
smiles,measurement,value
CCOC(=O)c1cccc(NC(=O)CNC(=O)c2cc(-c3cc(OC)c(OC)c(OC)c3)nc3ccccc23)c1,activity (protection/inhibition),97.3%
COc1ccc2nc(-c3cc(OC)c(OC)c(OC)c3)cc(C(=O)NCC(=O)Nc3ccc(C(C)=O)cc3)c2c1,activity (protection/inhibition),70.9%
COc1ccc2c(c1OC)C(=O)N1c3ccccc3C(=O)N(Cc3cccc(Cl)c3Cl)C21 (stereo not drawn),activity (protection/inhibition),88% and 69.1% and -5.13%
